About 79,000 compounds went through this panel and 15% of them were active in at least one assay; those are over-represented in the sample as a whole. Activity calls are given as the source filed them. No stated cut-off is given here; in the data, active means growth inhibition above about 70%; inactive means the rest.
Experiments:
[1] = NCI Yeast Anticancer Drug Screen. Data for the rad52 strain (AID 147);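 further: 0% = growth of vehicle-treated control cultures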; conditions: S. cerevisiae rad52 mutant growth inhibition, stronger effect = higher value
Method in brief: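 Inhibition of yeast growth, referenced to vehicle controls, was the measured output for a strain with defective DNA damage repair.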

[2] = NCI Yeast Anticancer Drug Screen. Data for the wt1 strain (AID 149);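 further: 0% = growth of vehicle-treated wt1 cultures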; conditions: S. cerevisiae wt1 strain (SPY 50644) growth inhibition, stronger effect = higher value
Method in brief: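 Growth inhibition read against vehicle controls after compound exposure of the wt1 yeast strain.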

[3] = NCI Yeast Anticancer Drug Screen. Data for the rad50EPP+ strain (AID 151);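 further: 0% = growth of vehicle-treated control cultures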; conditions: S. cerevisiae rad50 mutant strain, stronger effect = higher value
Method in brief: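 Genetically defined yeast (rad50EPP+, DNA damage repair alteration) is grown with compound, and inhibition of growth is expressed relative to vehicle-treated controls.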

[4] = NCI Yeast Anticancer Drug Screen. Data for the mgt1 strain (AID 153); conditions: S. cerevisiae mgt1 mutant growth inhibition, stronger effect = higher value
Method in brief: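 In the mgt1 strain, test compounds were added and growth inhibition was determined relative to vehicle-treated controls.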

[5] = NCI Yeast Anticancer Drug Screen. Data for the rad50 strain (AID 155);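 further: 0% = growth of vehicle-only cultures of the same strain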; conditions: S. cerevisiae rad50 strain growth inhibition, stronger effect = higher value
Method in brief: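 Readout: growth inhibition relative to vehicle-treated cultures. Compound exposure was carried out in a genetically defined yeast strain deficient in DNA damage repair.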

[6] = NCI Yeast Anticancer Drug Screen. Data for the mec2-1 strain (AID 157); conditions: S. cerevisiae mec2-1 strain, stronger effect = higher value
Method in brief: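 Each compound was tested on mec2-1 yeast, a strain altered in DNA damage repair or cell cycle control. Growth inhibition is reported relative to vehicle.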

[7] = NCI Yeast Anticancer Drug Screen. Data for the rad14 strain (AID 159);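 further: 0% = growth of vehicle-treated control cultures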; conditions: S. cerevisiae rad14 strain growth inhibition, stronger effect = higher value
Method in brief: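 Growth inhibition vs vehicle controls; genetically altered yeast strain (DNA damage repair defect) treated with test compounds.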

[8] = NCI Yeast Anticancer Drug Screen. Data for the sgs1 mgt1 strain (AID 161);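 further: 0% = growth of cultures given vehicle only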; conditions: S. cerevisiae sgs1 mgt1 strain, stronger effect = higher value
Method in brief: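 Inhibition of yeast growth, normalised to vehicle-treated controls, is reported for a strain bearing genetic alterations in DNA damage repair.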

[9] = NCI Yeast Anticancer Drug Screen. Data for the CLN2oe strain (AID 163);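 further: 0% = growth of vehicle-only control cultures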; conditions: S. cerevisiae CLN2oe strain, stronger effect = higher value
Method in brief: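 First, the altered yeast strain was treated with each compound; second, its growth was measured; finally, inhibition was derived by comparison with vehicle controls.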

[10] = NCI Yeast Anticancer Drug Screen. Data for the cln2 rad14 strain (AID 165);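 further: 0% = growth equal to vehicle treated cultures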; conditions: S. cerevisiae cln2 rad14 strain, stronger effect = higher value
Method in brief: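 Test compounds were added to cln2 rad14 yeast cultures; inhibition of growth was then determined by comparison with vehicle treatment.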

[11] = NCI Yeast Anticancer Drug Screen. Data for the bub3 strain (AID 167); conditions: S. cerevisiae bub3 mutant strain, stronger effect = higher value
Method in brief: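 Readout: yeast growth inhibition, expressed relative to vehicle-only wells. The test organism is a mutant strain from a panel with lesions in DNA repair or checkpoint genes.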

[12] = NCI Yeast Anticancer Drug Screen. Data for the wt2 strain (AID 169);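 further: 0% = growth of vehicle-treated yeast cultures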; conditions: S. cerevisiae wt2 strain growth inhibition, stronger effect = higher value
Method in brief: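 The panel's yeast strains carry defined changes in DNA repair or cell cycle genes. Each strain is grown with compound, and growth loss is scored relative to vehicle.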

[13] = NCI Yeast Anticancer Drug Screen. Data for the sgs1 strain (AID 173);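 further: 0% = growth of vehicle-only control cultures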; conditions: S. cerevisiae sgs1 mutant, stronger effect = higher value
Method in brief: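 Vehicle-treated cultures served as reference for growth inhibition of a yeast strain altered in DNA damage repair or cell cycle control after compound exposure.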

[14] = NCI Yeast Anticancer Drug Screen. Data for the mlh1 rad18 strain (AID 175); conditions: S. cerevisiae mlh1 rad18 strain growth inhibition, stronger effect = higher value
Method in brief: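 Inhibition values reflect reduced growth of mutant yeast versus vehicle-treated controls following compound exposure; the mutations affect DNA damage repair.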

[15] = NCI Yeast Anticancer Drug Screen. Data for the rad18 strain (AID 177); conditions: S. cerevisiae rad18 mutant growth inhibition, stronger effect = higher value
Method in brief: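 Steps: expose repair-mutant yeast to compound; measure growth; express as inhibition relative to vehicle control.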

[16] = at 5.0 µM (retest, dose inferred, filed as 0.5)
[17] = at 50.0 µM (retest, dose inferred, filed as 5.0)

Measured: growth inhibition

CCC(C)(C)c1ccc(Oc2ccccc2)c(N)c1
inactive: [1]; at 1.2 µM -21% | [1]; at 3.7 µM -4% | [2]; at 1.2 µM -15% | [2]; at 3.7 µM -12% | [3]; at 1.2 µM 3% | [3]; at 3.7 µM 36% | [3]; at 11.0 µM 66% | [4]; at 1.2 µM -16% | [4]; at 3.7 µM -1% | [5]; at 1.2 µM -33% | [5]; at 3.7 µM -6% | [5]; [16] 42% | [5]; [17] 51% | [6]; at 1.2 µM -40% | [6]; at 3.7 µM -24% | [6]; [16] 44% | [6]; [17] 50% | [7]; at 1.2 µM -2% | [7]; at 3.7 µM 13% | [8]; [16] 2% | [9]; at 1.2 µM -22% | [9]; at 3.7 µM -2% | [10]; [16] 62% | [11]; at 1.2 µM -10% | [11]; at 3.7 µM -6% | [11]; [16] 36% | [12]; at 1.2 µM -17% | [12]; at 3.7 µM 0% | [13]; at 1.2 µM -17% | [13]; at 3.7 µM 6% | [14]; [16] 39% | [14]; [17] 45% | [15]; at 1.2 µM -31% | [15]; at 3.7 µM -7%
active: [1]; at 11.0 µM 96% | [1]; at 33.0 µM 99% | [1]; at 100.0 µM 98% | [2]; at 11.0 µM 97% | [2]; at 33.0 µM 99% | [2]; at 100.0 µM 98% | [3]; at 33.0 µM 84% | [3]; at 100.0 µM 90% | [4]; at 11.0 µM 96% | [4]; at 33.0 µM 99% | [4]; at 100.0 µM 99% | [5]; at 11.0 µM 94% | [5]; at 33.0 µM 98% | [5]; at 50.0 µM 90.5% | [5]; at 100.0 µM 99% | [6]; at 11.0 µM 96% | [6]; at 33.0 µM 99% | [6]; at 50.0 µM 93.2% | [6]; at 100.0 µM 99% | [7]; at 11.0 µM 97% | [7]; at 33.0 µM 99% | [7]; at 100.0 µM 99% | [8]; [17] 97% | [8]; at 50.0 µM 93.5% | [9]; at 11.0 µM 96% | [9]; at 33.0 µM 99% | [9]; at 100.0 µM 97% | [10]; [17] 99% | [10]; at 50.0 µM 92.3% | [11]; at 11.0 µM 95% | [11]; at 33.0 µM 99% | [11]; [17] 99% | [11]; at 50.0 µM 92.3% | [11]; at 100.0 µM 98% | [12]; at 11.0 µM 97% | [12]; at 33.0 µM 99% | [12]; at 100.0 µM 99% | [13]; at 11.0 µM 94% | [13]; at 33.0 µM 99% | [13]; at 100.0 µM 98% | [14]; at 50.0 µM 91.2% | [15]; at 11.0 µM 94% | [15]; at 33.0 µM 99% | [15]; at 100.0 µM 97%

O=C1c2ccccc2-c2cc3ccccc3c(=O)n21
inactive: [1]; at 1.2 µM 32% | [1]; at 3.7 µM 64% | [2]; at 1.2 µM -21% | [2]; at 3.7 µM 0% | [2]; at 11.0 µM 31% | [2]; at 33.0 µM 58% | [2]; at 100.0 µM 51% | [3]; at 1.2 µM 41% | [4]; at 1.2 µM 12% | [4]; at 3.7 µM 2% | [4]; at 11.0 µM 37% | [5]; at 1.2 µM 32% | [5]; at 3.7 µM 64% | [5]; [16] 1% | [6]; at 1.2 µM 13% | [6]; at 3.7 µM 19% | [6]; [16] -14% | [6]; at 11.0 µM 48% | [6]; [17] 41% | [7]; at 1.2 µM 11% | [7]; at 3.7 µM 20% | [7]; at 11.0 µM 42% | [7]; at 33.0 µM 66% | [7]; at 100.0 µM 69% | [8]; [16] 9% | [8]; [17] 46% | [9]; at 1.2 µM 1% | [9]; at 3.7 µM 4% | [9]; at 11.0 µM 23% | [9]; at 33.0 µM 51% | [9]; at 100.0 µM 68% | [10]; [16] 22% | [10]; [17] 15% | [10]; at 50.0 µM 14.3% | [11]; at 1.2 µM 3% | [11]; at 3.7 µM 2% | [11]; [16] -2% | [11]; at 11.0 µM 10% | [11]; at 33.0 µM 68% | [11]; [17] 56%
active: [1]; at 11.0 µM 91% | [1]; at 33.0 µM 93% | [1]; at 100.0 µM 87% | [3]; at 3.7 µM 76% | [3]; at 11.0 µM 90% | [3]; at 33.0 µM 92% | [3]; at 100.0 µM 80% | [4]; at 33.0 µM 71% | [4]; at 100.0 µM 76% | [5]; at 11.0 µM 88% | [5]; at 33.0 µM 89% | [5]; [17] 92% | [5]; at 50.0 µM 91.7% | [5]; at 100.0 µM 84% | [6]; at 33.0 µM 70% | [6]; at 50.0 µM 85.3% | [6]; at 100.0 µM 77% | [8]; at 50.0 µM 81% | [11]; at 50.0 µM 84.5% | [11]; at 100.0 µM 72%

From PubChem BioAssay (NCI)
